Screening data (PubChem BioAssay)
RecA intein inh = inhibitors of M. tuberculosis RecA intein splicing | AID 2221 | 290,000 tested, 0.75% active | cell-free RecA intein splicing, fluorescence | P9WHJ3 | inhibition, % (concentration not given with the values); in the data active = inhibition above about 30%;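 note: 0% = vehicle wells and 100% = reference inhibitor control wells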
Rv3671c protease = Rv3671c (M. tuberculosis) protease inhibition; AID 2606; 320,000 tested, 0.048% active; P9WHR9; inhibition, % at 5.96 µM; in the data active = inhibition above about 38%;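 note: extracellular domain of Rv3671c used as enzyme; 0% = enzyme with DMSO and 100% = no enzyme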
BJeLR viability = kills HRASV12-expressing BJeLR cells; BJeLR (HRASV12) viability, CellTiter-Glo ATP luminescence, 48 h; 300,000 tested, 0.17% active; inhibition, % (concentration not given with the values); in the data active = inhibition above about 50%
UGM FP inh = Mtb UDP-galactopyranose mutase inhibition | 320,000 tested, 0.06% active | P9WIQ1 | inhibition, % at 10 µM | purified UGM, fluorescence polarization probe displacement; in the data active = inhibition above about 10%, passing the limit was not always enough
Target sequence (P9WIQ1 whole entry, looked up): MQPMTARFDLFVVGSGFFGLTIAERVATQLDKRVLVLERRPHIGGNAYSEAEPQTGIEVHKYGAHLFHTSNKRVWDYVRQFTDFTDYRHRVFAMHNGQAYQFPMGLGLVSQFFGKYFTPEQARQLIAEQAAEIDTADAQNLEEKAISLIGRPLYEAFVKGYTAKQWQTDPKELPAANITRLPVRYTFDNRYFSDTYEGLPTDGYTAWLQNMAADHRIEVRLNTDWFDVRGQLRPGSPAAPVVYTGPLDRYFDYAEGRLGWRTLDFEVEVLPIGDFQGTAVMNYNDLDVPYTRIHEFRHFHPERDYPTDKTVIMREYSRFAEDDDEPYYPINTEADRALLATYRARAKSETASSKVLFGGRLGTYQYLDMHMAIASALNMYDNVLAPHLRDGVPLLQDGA
PrP 5UTR inh = suppresses PrP 5' UTR mRNA reporter expression | cell-based PrP 5' UTR mRNA reporter, plate reader | inhibition, % (concentration not given with the values) | 340,000 tested, 0.35% active | AID 488862; in the data active = inhibition above about 52%; note: 0 = median of the neutral control wells
FadD28 FP inh = M. tuberculosis FadD28 bisubstrate binding inhibition; inhibition, % at 12.5 µM; AID 588549; FadD28 bisubstrate probe binding, fluorescence polarization; 360,000 tested, 0.22% active; in the data active = inhibition above about 8.5%, passing the limit was not always enough
An asterisk follows results filed as active; nt = no result given; ! = a repeat was not active. Shown are actives, neighbours in structure and some others; about 1.3% of the full set was active somewhere.

SMILES	RecA intein inh	Rv3671c protease	BJeLR viability	UGM FP inh	PrP 5UTR inh	FadD28 FP inh
N#C/C(=C/c1ccc(-c2ccc(S(N)(=O)=O)cc2)o1)C(=O)Nc1ccccc1	-2	-28	-12	0	-31	-5
COc1ccc(N=Nc2c(C)[nH][nH]c2=O)cc1	nt	-15	9	1	-15	1
O=C1C=C(c2ccccc2)C[C@H](c2cccs2)[C@H]1n1nnc([N+](=O)[O-])n1	1	2	62*	-2	-55	-1
Cc1c(C)n(C)c2ccc(C(=O)NCc3cccs3)cc12	8	-22	-12	-2	-9	12*
O=C(O)c1cc(-c2ccco2)nc2ccc(Br)cc12	-1	-5	-3	2	0	29*!
C=CCn1ccc(=NC=C(C#N)C#N)c2ccccc21	0	2	12	36*	-7	-1
NC(=S)NN=Cc1ccc(-c2ccc(S(=O)(=O)Nc3ncccn3)cc2)o1	nt	10	nt	nt	-2	23*
N#CC1=C(N)C(C#N)(C#N)[C@H](c2c(F)cccc2F)[C@H]2CC3(CC=C12)OCCO3	35*	3	-2	0	-11	0
O=S(=O)(c1ccccc1S(=O)(=O)N1CCCCC1)N1CCCCC1	-11	0	-4	-4	-15	-1
CCCCCCCCCCCCCCCC[n+]1ccccc1	nt	nt	nt	nt	10	32*
COc1ccc(SCC(=O)c2cc(C)c(OC(=S)N(C)C)c(C)c2)cc1	9	-8	17	5	-36	-3
CC(C)c1nnc(NC(=O)CCC(=O)NC2CCCc3ccccc32)s1 (configuration not stated)	3	3	-4	0	-14	-1
COc1cc(-c2nnc(COC(=O)c3ccc([N+](=O)[O-])o3)o2)cc(OC)c1OC	nt	nt	nt	nt	nt	-3
O=C(NCCN1CCOCC1)C1CC(=O)N(c2ccc(F)cc2)C1 (configuration not stated)	2	-1	1	0	4	1
CCOC(=O)c1c(C)[nH]c2cc(Br)c(O)cc12	-2	0	-10	1	-16	2
COc1ccc(S(=O)(=O)n2nc(-c3cc(OC)c(OC)c(OC)c3)cc2N)cc1OC	nt	-2	nt	-4	-16	-2
CCc1ccc(/C=C2/SC(=S)N(CCC(=O)NCCCN3CCOCC3)C2=O)cc1	-1	-3	106*	0	-18	-4
Cc1cc(C)cc(CC(=O)N2CCC2(C)C(=O)NS(=O)(=O)c2cccc(F)c2)c1 (configuration not stated)	nt	nt	nt	nt	nt	0
Cc1ccc(C(=O)COC(=O)C2CCC2)cc1	5	12	-4	0	-22	-2
CCC(C)(C)c1ccc(OCCCC[n+]2ccc(C)cc2)c(C(C)(C)CC)c1	0	4	24	1	nt	nt
O=C(N/N=C/c1c(O)n(Cc2ccc(F)cc2)c(=O)[nH]c1=O)c1ccccc1O	32*	-31	0	1	-29	19*
NC(=O)N/N=C\c1cc(Br)ccc1O	-12	6	-6	3	-8	-1
COc1ccccc1NC(=O)c1sc2nc(Cc3ccccc3)cc(C(F)(F)F)c2c1N	-110	-2	-2	30*	-19	1
COc1cc([C@@H]2c3cc4c(cc3[C@@H](NC3CCN(Cc5ccccc5)CC3)[C@H]3COC(=O)[C@H]23)OCO4)cc(OC)c1O	-5	nt	86*	nt	nt	nt
CC(=O)CSc1ccc(-c2nc3ccccc3[nH]2)cn1	1	4	30	-3	-14	-2
SMILES	RecA intein inh	Rv3671c protease	BJeLR viability	UGM FP inh	PrP 5UTR inh	FadD28 FP inh
CN1CCSc2ccc(C(=O)NCc3ccccc3F)cc21	-15	3	-2	-4	-21	-2
FC(F)(F)c1cccc(Sc2nc(-c3ccccc3)nnc2C(F)(F)F)c1	21	9	-4	3	-5	-1
CC(C)C(C(=O)O)N1C(=O)/C(=C/C=C/c2ccco2)SC1=S (configuration not stated)	13	12	0	-4	-23	47*
N#C/C(=C\c1coc2ccc(O)cc2c1=O)C(=O)Nc1nc2ccccc2s1	-4	-7	-8	-26	5	29*
COc1cc(C2C(C#N)=C(N)Oc3n[nH]c(-c4cccnc4)c32)ccc1OCC(N)=O (configuration not stated)	46*	-24	-9	-1	-35	-2
CN1OC[C@@H]2CN3C(=O)N(c4ccccc4)c4ccccc4[C@@H]3C[C@@H]21	nt	nt	nt	nt	nt	1
S=c1cn[nH]c2ccccc12	nt	nt	nt	nt	8	0
c1ccc(-c2c(-c3ccccc3)n(Cc3ccco3)c3ncnc(NCCCn4ccnc4)c23)cc1	-3	7	-7	0	6	-5
CC(c1ccc2ccccc2c1)c1ccccc1C(=O)O (configuration not stated)	nt	nt	nt	nt	nt	1
O=Nc1ccc(O)c2ncccc12	2	15	33	-1	18	-2
COc1ccc(NC(=O)c2cccc(N3C(=O)C4C5C=CC(C5)C4C3=O)c2)cc1Cl (configuration not stated)	94*	-1	7	0	-18	-5
CC(C)CSc1nc(N)nc2c1ncn2C1OC(CO)C(O)C1O (configuration not stated)	nt	nt	nt	nt	-23	0
CSC1=NCCN1C(=O)c1c(-c2c(F)cccc2Cl)noc1C	1	4	-4	5	-4	-5
Cc1cc(C(=O)OCC(=O)Nc2c(Cl)cccc2Cl)c(C)o1	nt	2	nt	10*	-22	1
CC(=O)N(C)C1=C(N2CCOCC2)C(=O)c2ccccc2C1=O	32*	-31	20	-2	-6	-3
Cc1ccccc1N(Cc1cc(=O)[nH]c2ccccc12)C(=O)CCl	48*	9	12	1	-1	-1
NC(=Nc1c([N+](=O)[O-])cnc2ccccc12)N1CCOCC1	nt	nt	nt	nt	nt	-1
Cc1cccc(N2CCN(C(=O)c3ccc4c(c3)NC(=O)C(CSCc3ccc(F)cc3)N4)CC2C)c1 (configuration not stated)	33*	-21	-2	-3	nt	nt
CNC(=O)c1nnsc1S(=O)c1ccc(Cl)cc1 (configuration not stated)	40*	nt	23	nt	-8	-1
CC(C)(C)c1ccc(S(=O)(=O)NC(=O)C2(C)CCN2C(=O)CC2CCCCC2)cc1 (configuration not stated)	nt	nt	nt	nt	nt	-2
O=Cc1ccc(OCc2cccc(C(F)(F)F)c2)cc1O	7	4	nt	3	-11	-4
CC(=O)NC1N=C(C)N(c2ccccc2)C1=O (configuration not stated)	52*	-4	6	0	-13	-2
O=C(NC(=S)Nc1cc([N+](=O)[O-])ccc1O)c1ccc2c(c1)OCO2	0	11	7	0	-82	13*
CSCCNC(=O)C1(C)CCN1C(=O)c1ccc(C(C)(C)C)cc1 (configuration not stated)	nt	nt	nt	nt	nt	-4
O=C(CN1C(=O)c2ccccc2S1(=O)=O)c1ccccc1F	-1	-1	15	2	28	-1
